SMILES strings stand for the structures.

Experiment in all cases: inhibition of PEG-3 promoter-driven reporter – cell-based, HeLa, luciferase, CREF/GAPDH counter-screen panel, dose response (AID 624167)
Assay [1] addresses PEG-3 (UniProt Q6IN02). As to conditions: CREF/GAPDH counter-screens; HeLa PEG-Prom luciferase reporter, overnight, run 1, dose range 1, at 100 µM (top of the series) unless noted.
In assay [2] the target is PEG-3 (UniProt Q6IN02). As to conditions: CREF/GAPDH counter-screens; HeLa PEG-Prom luciferase reporter, overnight, run 2, dose range 1, at 100 µM (top of the series) unless noted.
Assay [3] concerns Rat fibroblasts (CREF). As to conditions: CREF/GAPDH counter-screens; run 1, dose range 1, at 100 µM (top of the series).
Assay [4] concerns Rat fibroblasts (CREF). As to conditions: CREF/GAPDH counter-screens; run 2, dose range 1, at 100 µM (top of the series).

Sequence of PEG-3 (Q6IN02 whole entry, looked up): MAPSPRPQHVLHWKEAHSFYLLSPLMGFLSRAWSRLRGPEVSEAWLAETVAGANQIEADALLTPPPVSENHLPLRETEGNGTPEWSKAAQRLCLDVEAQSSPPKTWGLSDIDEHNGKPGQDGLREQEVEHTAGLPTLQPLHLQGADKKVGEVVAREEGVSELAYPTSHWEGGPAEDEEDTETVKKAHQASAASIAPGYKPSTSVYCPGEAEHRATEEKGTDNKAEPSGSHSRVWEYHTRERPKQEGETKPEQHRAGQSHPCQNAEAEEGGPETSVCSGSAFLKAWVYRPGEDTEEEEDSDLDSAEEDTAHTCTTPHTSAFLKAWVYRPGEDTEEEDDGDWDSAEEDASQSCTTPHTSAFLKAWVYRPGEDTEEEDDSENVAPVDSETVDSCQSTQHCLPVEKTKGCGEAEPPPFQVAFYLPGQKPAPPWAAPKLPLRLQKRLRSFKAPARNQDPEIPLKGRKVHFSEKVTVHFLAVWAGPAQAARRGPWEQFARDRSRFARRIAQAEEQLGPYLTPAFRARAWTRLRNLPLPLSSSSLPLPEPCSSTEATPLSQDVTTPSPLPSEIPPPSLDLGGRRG

As for `Cc1cc(Br)ccc1NC(=O)CNC(=O)Cn1ncc(Cl)c(Cl)c1=O`, the inhibition in assay [1] was determined as 99.8%; in assay [2], 94.5%; in assay [3], 48.9%; in assay [4] it was 96.9%.
Take `CC1CC(C)C(=O)C(C(CC2CC(=O)NC(=O)C2)OC(=O)CC(=O)c2ccccc2)C1` (configuration not stated): the inhibition in assay [1] was 72.4%; in assay [2], 85.5%; in assay [3], 44.6%; in assay [4] it was 23.7%.
Regarding `COc1ccccc1CNCC(O)Cn1c2ccccc2c2ccccc21` (configuration not stated), the inhibition turned out to be 102% in assay [1], 98.7% in assay [2], 99.2% in assay [3] and 98.9% in assay [4].
For `Cc1cc(C)c2sc(NNC(=O)c3ccc(S(=O)(=O)N4CCc5ccccc5C4)cc3)nc2c1`, the inhibition in assay [1] amounted to 84.2%; in assay [2], 94.7%; in assay [3], 53.3%; in assay [4], 25.5%.
For `N=c1n(CC(=O)c2ccc([N+](=O)[O-])cc2)c2ccccc2n1Cc1ccc(Cl)cc1`, the inhibition in assay [1] is 99.6%; in assay [2], 101%; in assay [3], 99.2%; in assay [4] it was 99.4%.
With `COc1ccc(C(=O)NNC(=O)c2ccccn2)cc1`, the inhibition worked out at 102% in assay [1], 95.9% in assay [2], 100% in assay [3] and 98.5% in assay [4].
Consider `CCCC(=O)NC(c1ccc(OC)cc1)c1ccc2cccnc2c1O` (configuration not stated), for which the inhibition came to 66.6% in assay [1], 88.5% in assay [2], 28.1% in assay [3] and 99.5% in assay [4].
For the compound `Cc1cc(C(=O)Nc2cccc(C(=O)O)c2)oc1C`, the inhibition in assay [1] turned out to be 88.1%; in assay [2], 85.8%; in assay [3], 49.8%; in assay [4] it was 52.7%.
For the compound `O=C(/C=C/c1ccccc1)Nc1cccc(C(=O)O)c1`, the inhibition amounted to 99% in assay [1], 97.4% in assay [2], 96.8% in assay [3] and 95.7% in assay [4].
As to `COc1cc(NS(C)(=O)=O)ccc1Nc1c2ccccc2nc2ccccc12`, the inhibition in assay [1] is 102%; in assay [2], 99.2%; in assay [3] it was 86.1%; in assay [4], 95.2%.
Take `Cc1nc(C)c(C(=O)N/N=C/c2cc(Br)ccc2O)s1`: the inhibition in assay [1] was determined as 101%; in assay [2], 101%; in assay [3] it was 52.7%; in assay [4], 46.2%.
Take `CN(C)c1ccc(C=c2c3ccccc3n3c2cc(-c2ccccc2)[n+]3C)cc1`: the inhibition came to 98.9% in assay [1], 102% in assay [2], 101% in assay [3] and 100% in assay [4].
Turning to `Cc1ccc(OCC(=O)c2cc(C)n(-c3ccccc3)c2C)c([N+](=O)[O-])n1`, the inhibition in assay [1] was 77.6%; in assay [2], 74.5%; in assay [3] it was -20%; in assay [4] it was -61.9%.
On to `CC(C)CC1C(=O)N(Cc2cn(Cc3ccco3)nn2)CCS(=O)(=O)N1Cc1ccc(-c2ccc(F)cc2)cc1` (configuration not stated), for which the inhibition in assay [1] was determined as 39%; in assay [2], 30.4%; in assay [3], 96.8%; in assay [4], 100%.
Consider `c1ccc(-c2nc(-c3ccccn3)no2)cc1`, for which the inhibition in assay [1] stood at 89.5%; in assay [2] it was 91.1%; in assay [3], 98%; in assay [4], 98.3%.
Turning to `O=C(CNC(=O)C(c1ccccc1)c1ccccc1)N/N=C/c1ccc(O)cc1O`, the inhibition came out at 53.4% in assay [1], 52.3% in assay [2], 28.9% in assay [3] and 35.6% in assay [4].
Turning to `COC(=O)C1C=CC(OC2OC(COC(C)=O)C(OC(C)=O)C(OC(C)=O)C2OC(C)=O)n2c(=O)n(-c3ccccc3)c(=O)n21` (configuration not stated), the inhibition was 99.8% in assay [1], 98.3% in assay [2], 98.1% in assay [3] and 99.1% in assay [4].
As to `COc1ccc(C(=O)Nc2nc3ccccc3s2)c(OC)c1`, the inhibition in assay [1] stood at 101%; in assay [2] it was 98.8%; in assay [3] it was 97.3%; in assay [4] it was 97.7%.
With `CC(=O)NC(c1ccc(Cl)cc1)c1ccc2cccnc2c1O` (configuration not stated), the inhibition in assay [1] amounted to 97.5%; in assay [2], 88.3%; in assay [3], 4.58%; in assay [4], 23%.
For the compound `COc1cc(SC)ccc1C(=O)Nc1ncc(C)s1`, the inhibition was found to be 95.5% in assay [1], 98.2% in assay [2], 97.8% in assay [3] and 97.3% in assay [4].
With `CCCn1nc(C(=O)Nc2nc(-c3ccccn3)cs2)c2ccccc2c1=O`, the inhibition in assay [1] was determined as 84.7%; in assay [2] it was 80.4%; in assay [3] it was 7.59%; in assay [4] it was 23.2%.
With `O=C(O)c1ccc(CN2C(=O)c3cccc4c([N+](=O)[O-])ccc(c34)C2=O)cc1`, the inhibition in assay [1] was found to be 99%; in assay [2], 100%; in assay [3], 71.3%; in assay [4], 98.6%.
Consider `CCCN1C=CC(=C2C(=O)c3ccccc3C2=O)C=C1`, for which the inhibition in assay [1] was 102%; in assay [2], 98.2%; in assay [3] it was 100%; in assay [4] it was 100%.
Take `COc1ccccc1C(=O)Nc1nc2ccccc2[nH]1`: the inhibition in assay [1] came to 99.2%; in assay [2], 102%; in assay [3] it was 100%; in assay [4], 99.5%.
Take `CC(=O)NC(c1ccc(Cl)cc1Cl)c1ccc2cccnc2c1O` (configuration not stated): the inhibition in assay [1] is 96.5%; in assay [2] it was 96.7%; in assay [3], -0.0688%; in assay [4], 0.461%.
For `O=c1c2ccccc2cnn1-c1nc2ccccc2[nH]1`, the inhibition came out at 98.4% in assay [1], 99.5% in assay [2], 101% in assay [3] and 100% in assay [4].
As to `Cc1cc(/C=N/Nc2ncnc(N)c2[N+](=O)[O-])c(C)n1-c1ccccc1`, the inhibition was 93.6% in assay [1], 87% in assay [2], 91.1% in assay [3] and 93.5% in assay [4].
As to `Cc1nn(-c2nc3ccccc3[nH]2)c(=O)c2ccccc12`, the inhibition in assay [1] stood at 97.5%; in assay [2], 96.4%; in assay [3], 100%; in assay [4], 101%.
Consider `CCOc1ccc2nc(NC(=O)c3ccccn3)sc2c1`, for which the inhibition is 88% in assay [1], 83.6% in assay [2], 87.1% in assay [3] and 83.4% in assay [4].
Regarding `COc1ccc(S(=O)(=O)/N=C2\C=C(Nc3ccc(O)cc3)C(=O)c3ccccc32)cc1`, the inhibition in assay [1] stood at 96.4%; in assay [2], 99.7%; in assay [3], 101%; in assay [4], 97.4%.
The matching figures for `O=C(CCl)N1c2ccccc2Sc2ccc3ccccc3c21`: 99.4%, 101%, 99.4% and 99.6%.
Consider `COc1ccc(NC(=O)c2cc(-c3ccccn3)nc3ccccc23)cc1S(=O)(=O)N(C)C`, for which the inhibition in assay [1] was 56.4%; in assay [2], 61.2%; in assay [3] it was -4.8%; in assay [4], -6.75%.
The matching figures for `COc1cc(CNCCCN2CCOCC2)cc(Br)c1OCc1ccc(Cl)cc1`: 99.2%, 101%, 100% and 99.1%.

For the origin of these results see PubChem BioAssay.
